High-throughput results (PubChem)
Compounds with a hit are over-represented: about 1.1% of the library has one in this group of screens.
HIF act: HIF pathway transcriptional activation; U2OS HRE-luciferase reporter, luminescence; normalized: DMSO 0%, desferrioxamine 100%; activation, % at 7.5 µM (by protocol); 0.32% of 300,000 active;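 active means mean activation of at least 10% of the iron chelator positive control signal, with at least half of replicates also reaching 10%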
L929 necroptosis: blocks zVAD induced death of L929 cells; L929 zVAD necroptosis rescue, ATP luminescence, 24 h; with zVAD 60 µM; viability rescue, % at 10 µM; 0.38% of 220,000 active; AID 1377;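 active means activation, scaled between plate controls, above about 75%, limit read from the data; inactive means activation under that limit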;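 further: 0% = zVAD with DMSO and 100% = DMSO alone without zVAD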
Calb FLC: affects C. albicans growth with fluconazole; AID 1979; 0.57% of 300,000 active; growth inhibition, % (no concentration beside the values); C. albicans CaCi-2 (fluconazole-resistant clinical isolate) + fluconazole, Alamar Blue growth, 48 h;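 active means growth inhibition above about 58% in most replicates, limit read from the data, passing the limit was not always enough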;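 further: all wells also contain fluconazole at 8 µg/ml as a sub-toxic cotreatment; 0% = median of DMSO wells and 100% = median of geldanamycin control wells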
TNF necrop inh: blocks TNF-alpha induced death of Jurkat FADD-/- cells; activation (protection from cell death), % at 10 µM; 0.068% of 220,000 active; Jurkat FADD-/- TNF necroptosis rescue, ATP luminescence, 24 h; 0 = TNF only, 100 = no-TNF cells;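 active means activation, meaning protection from cell death, of at least 50% relative to plate controls; inactive means activation below 50%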;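 further: necroptosis triggered by 40 ng/mL TNF-alpha added together with compound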
* hit, by the source's call; / = not tested or not shown.

SMILES	HIF act	L929 necroptosis	Calb FLC	TNF necrop inh
COc1cc(O)ccc1/C=N/NC(=O)c1ccc([N+](=O)[O-])cc1	-1	2	-7	0
O=S(=O)(c1ccc(Cl)cc1)N1CCN(Cc2ccc(O)c3ncccc23)CC1	4	11	95*	-12
Cc1ccc(C(=O)CC(=O)c2ccc(C(C)(C)C)cc2)cc1	1	34	108*	0
CC(=O)Nc1ccc(C(=O)Nc2nc(-c3ccccn3)cs2)cc1	0	2	3	-4
O=[N+]([O-])c1cccc(/C=N/Nc2nc(NCc3ccccc3)nc(N3CCOCC3)n2)c1O	19*	66	52	-10
Cc1ccc(/C=C/C(=O)c2ccccc(=O)c2O)cc1C	4	0	99*	-6
O=C(Nc1nc(-c2ccccn2)cs1)c1ccc2c(c1)OCCO2	2	0	-18	-1
CC(C)OP(=O)(c1ccc(N(C)C)cc1)C(O)c1ccccc1 (centres undefined)	0	0	98*	2
O=C(NCc1nc2ccccc2[nH]1)c1c(F)c(F)c(F)c(F)c1F	74*	8	4	5
CCCCC(=O)NC(c1ccc(Cl)cc1Cl)c1ccc2cccnc2c1O (centres undefined)	28*	/	96*	/
COc1ccc(N2CCN(c3ncccc3C#N)CC2)cc1	1	0	13	2
Cc1ccc2ccc(C(Nc3ccccn3)c3ccccc3)c(O)c2n1 (centres undefined)	0	-1	-5	-2
CC(=O)Nc1cccc(NC(=O)CS(=O)(=O)c2cn(CC(=O)N3CCCC3)c3ccccc23)c1	0	/	2	/
S=C(NCCN1CCOCC1)NC1CCCC1	0	0	51*	0
Fc1ccc(CSc2ncnc3ccccc23)cc1	1	1	-15	1
CC1(C)Cc2c(cnn2-c2ccc(F)cc2)C(NC(=O)CCc2ccncc2)C1 (centres undefined)	0	/	3	/
CC(C)c1ccc(O)c(NC(=O)c2cncc(Br)c2)c1	1	0	-16	67*
O=C(c1cccc(C(F)(F)F)c1)C1CCCN(C(=O)/C=C/c2cnc[nH]2)C1 (centres undefined)	0	/	-1	/
S=C(NC1CC1)N1CCN(C(=S)NC2CC2)CC1	0	/	1	/
O=[N+]([O-])c1ccc(/C=N/Nc2nc(NCc3ccccc3)nc(N3CCOCC3)n2)cc1	-2	3	17	-5
Cn1c(SCC(=O)NC2CCCC2)nnc1-c1cccs1	1	/	-1	/
COc1cccc(C2CC3(CC(C)(C)NC(=S)N3)Oc3cc(O)ccc32)c1 (centres undefined)	0	0	11	0
Cc1ccc(C(=O)CNc2ccccc2)cc1	7	/	-5	/
COc1ccnc(N2CCN(c3ccccc3)CC2)c1C#N	0	0	79*	-9
COc1ccc(/C=C(\C#N)c2nc3ccccc3[nH]2)cc1O	13*	/	57	/
SMILES	HIF act	L929 necroptosis	Calb FLC	TNF necrop inh
COc1ccc(C(NC(C)=O)c2cc(Cl)c3cccnc3c2O)cc1 (centres undefined)	8	/	3	/
COc1ccc(C(NC(=O)C(C)C)c2ccc3cccnc3c2O)cc1 (centres undefined)	121*	15	86*	-21
CN1CCN(Cc2ccc(OCc3ccccc3)cc2)CC1	1	0	-8	-1
C=CCC1(CC=C)CCCN1C(=O)c1cc(COc2ccccc2SC)on1	0	/	-14	/
O=C(Nc1nc(-c2ccccn2)cs1)c1cc(Cl)ccc1[N+](=O)[O-]	36*	31	-2	-8
CCC(=O)NC(c1ccc(Cl)cc1Cl)c1ccc2cccnc2c1O (centres undefined)	102*	/	107*	/
Cc1ccc(CCNC(=O)CC(C)CC2=NS(=O)(=O)c3ccccc3N2)cc1 (centres undefined)	0	/	-13	/
Cn1c(CBr)c(C(=O)c2ccc([N+](=O)[O-])cc2)c(=O)n(C)c1=O	0	-1	15	-3
CCC(C)c1ccc(O)c(NC(=O)c2cccnc2)c1 (centres undefined)	-3	0	16	24
Cc1cc(NC(c2ccc(Cl)cc2)c2ccc3cccnc3c2O)no1 (centres undefined)	169*	49	101*	-11
Cc1ccccc1NC(=S)c1nc2ccccc2[nH]1	2	0	13	-1
CCCCN(C)C(=O)C1CCC(CNS(=O)(=O)c2ccc3c(c2)CC(C)N3C(=O)C2CC2)CC1 (centres undefined)	-1	/	-14	/
S=C(Nc1ccc(Cl)cc1)c1nc2ccccc2[nH]1	2	0	96*	-12
CC(=O)Cn1c(=O)c2c(nc3n2CCCN3Cc2ccccc2)n(C)c1=O	35*	/	7	/
O=C(NC(CSCc1ccccc1)C(=O)N/N=C/c1ccc(O)cc1O)c1ccc([N+](=O)[O-])cc1 (centres undefined)	42*	56	1	-16
O=C(NCc1nc2ccccc2[nH]1)c1ccccc1F	1	0	0	2
Oc1ccc(CN2CCN(Cc3ccccc3)CC2)c2cccnc12	11*	5	60*	-16
CC(C)(C)c1ccc(C(=O)CC(=O)c2cc(Cl)ccc2O)cc1	3	0	106*	-8
O=S(=O)(NNc1ccc(Cl)nn1)c1ccc(F)cc1	0	1	5	10
CN1CCN(Cc2cc(COCc3ccccc3)c3cccnc3c2O)CC1	221*	5	109*	-15
Cc1cc(C(=O)Nc2nc(-c3ccccn3)cs2)ccc1[N+](=O)[O-]	1	-1	110*	-7
Cc1cccc(C2CC3(CC(C)(C)NC(=S)N3)Oc3cc(O)ccc32)c1 (centres undefined)	0	0	80*	0
CN(CCCC(=O)O)c1ccc(N=Nc2ccc([N+](=O)[O-])cc2)cc1	2	/	-2	/
Cc1cc(O)ccc1NC(=S)NC(=O)c1cncc(Br)c1	0	/	87*	/
O=C(Nc1nc(-c2ccccn2)cs1)c1ccccc1-n1cnnn1	52*	58	-13	-16
SMILES	HIF act	L929 necroptosis	Calb FLC	TNF necrop inh
O=C(COc1ccc([N+](=O)[O-])cc1)Nc1nc(-c2ccccn2)cs1	1	/	4	/
COC(CN(C)C(=O)c1ccc2c(c1)NC(=O)c1ccccc1S2)OC	0	/	120*	/
CC(C)C(=O)NC(c1ccc(Cl)cc1Cl)c1ccc2cccnc2c1O (centres undefined)	80*	/	6	/
FC(F)(F)c1ccc(CSc2ccccn2)cc1	10.0*	0	0	1
COCc1cc(CN2CCCC(C(=O)Nc3cccc(-n4cnnn4)c3)C2)ccc1OC (centres undefined)	0	/	0	/
C/C(NC1CCCCC1)=C(/C#N)C(=O)NCCN1CCOCC1	0	0	-1	0
O=C(COc1ccc(F)cc1)Nc1nc(-c2ccccn2)cs1	0	/	90*	/
Cc1ccc(Cl)cc1N(CC(=O)NCc1ccccc1)S(C)(=O)=O	-1	/	-12	/
CCOC(=O)N1CCN(Cc2nnc(-c3ccccc3C)o2)CC1	1	/	-34	/
OCCN1CCN(C(=S)NC2CCCC2)CC1	0	1	88*	2
